Data from PubChem BioAssay (NCATS).
Values joined by “and” are separate entries in the source; they are usually repeats but may differ in a detail not shown here. Equal entries are not always repeated. Results filed as inconclusive are left out. Active and inactive are the calls of the source. Unless noted, calls come from the whole dose curve; as a rule, active = well fitted curve in the direction sought with a large enough effect; inconclusive = small, poorly fitted or top-dose-only effect, or another doubt; inactive = no such curve, though single readings can be large; an effect the other way counts as inactive or inconclusive.

Key:
[1] = qHTS assay for small molecule disruptors of the mitochondrial membrane potential - 1 hr assay (AID 651754; calls by dose curve; note: % is set by controls: 0 for no effect and ±100 for the full control effect; nearly all actives have a fitted effect of over 35% in size)
In short: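 HepG2 cells, attached overnight at 37C, were exposed to compound or DMSO vehicle for 1 hr at 37C, 5% CO2, then stained with Mito-MPS dye for 30 min. Red aggregate versus green monomer fluorescence reports membrane potential.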

[2] = qHTS assay for small molecule disruptors of the mitochondrial membrane potential - 5 hr assay (AID 651755; calls by dose curve; note: % is set by controls: 0 for no effect and ±100 for the full control effect; nearly all actives have a fitted effect of over 40% in size)
In short: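 HepG2, 2,000 cells/well, overnight attach; cpd or DMSO 5 hr, 37C/5% CO2; Mito-MPS 30 min 37C; fluor 490/535 + 540/590 nm.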

[3] = target: Tumor necrosis factor (Homo sapiens) (UniProt P01375); assay: qHTS assay to identify small molecules that stimulate Tumor Necrosis Factor-alpha (TNF-alpha) secretion (AID 651757; active = well fitted curve in the direction sought with a large enough effect in the signal ratio; the % refers to the signal ratio; note: 0% is about no effect)
Tumor necrosis factor (Homo sapiens), sequence (P01375 whole entry, looked up): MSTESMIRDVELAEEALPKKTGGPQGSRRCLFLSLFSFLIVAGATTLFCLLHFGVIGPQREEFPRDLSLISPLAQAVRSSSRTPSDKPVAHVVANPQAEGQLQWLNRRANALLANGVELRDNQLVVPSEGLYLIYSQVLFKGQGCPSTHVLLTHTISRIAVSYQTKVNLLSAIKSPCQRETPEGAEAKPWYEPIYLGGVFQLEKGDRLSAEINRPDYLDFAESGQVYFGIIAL
In short: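 THP-1 cells were exposed to compounds for 17 hrs at 37 C, after which secreted TNF-alpha was measured by homogeneous HTRF (TR-FRET) using cryptate- and XL665-labeled anti-TNF-alpha antibodies, read after 3 hr at room temperature.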

[4] = qHTS assay to identify small molecules that stimulate interleukin-8 (IL-8) secretion (AID 651758; active = well fitted activation curve with a large enough effect in the signal ratio; the % refers to the signal ratio; note: 0% is about no effect)
In short: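 Secreted IL-8 measured by TR-FRET sandwich (cryptate and XL665 antibodies) from THP-1 cells exposed to compound overnight (16 hrs, 37 C).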

[5] = qHTS assay for environmental chemicals that activate the Aryl hydrocarbon Receptor (AhR) signaling pathway (AID 651777); conditions: 1A2-DRE human hepatoma cells, luciferase, 24 h; activation: active compounds read high; note: % of control where 0% means no effect; nearly all actives have a fitted effect of over 15% in size
In short: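 Human hepatoma 1A2-DRE cells, stably carrying a dioxin response element and CYP1A2 promoter driving luciferase, were exposed to compounds for 24 hr at 37 C and 5% CO2. Luciferase signal was then read after 30 min One-Glo at room temperature.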

[6] = target: Peroxisome proliferator-activated receptor alpha (Homo sapiens) (UniProt Q07869); assay: qHTS assay for small molecule agonists of the peroxisome proliferator-activated receptor alpha (PPARalpha) signaling pathway (AID 651778); conditions: PathHunter PPARalpha complementation, chemiluminescence, 6 h; active compounds read high; note: % of control where 0% means no effect
Peroxisome proliferator-activated receptor alpha (Homo sapiens), sequence (Q07869 whole entry, looked up): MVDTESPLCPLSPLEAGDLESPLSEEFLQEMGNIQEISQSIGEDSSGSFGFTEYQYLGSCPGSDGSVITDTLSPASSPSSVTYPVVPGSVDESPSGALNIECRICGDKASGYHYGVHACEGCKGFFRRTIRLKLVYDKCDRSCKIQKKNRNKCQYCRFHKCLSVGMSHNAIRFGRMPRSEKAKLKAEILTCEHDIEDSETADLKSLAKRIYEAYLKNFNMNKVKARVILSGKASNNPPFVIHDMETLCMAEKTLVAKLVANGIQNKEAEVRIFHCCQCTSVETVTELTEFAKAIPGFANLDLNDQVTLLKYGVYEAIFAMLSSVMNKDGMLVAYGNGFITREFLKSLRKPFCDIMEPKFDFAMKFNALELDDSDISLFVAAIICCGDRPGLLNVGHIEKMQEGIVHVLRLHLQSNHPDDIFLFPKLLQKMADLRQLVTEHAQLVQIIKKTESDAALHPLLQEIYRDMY
In short: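 Chemiluminescence from complemented enzyme reported PPARalpha activation in cells after 6 hr of compound treatment at 37 C. The detection reagent was incubated for 60 min at room temperature, and compounds were scored as agonists.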

[7] = target: Nuclear receptor ROR-gamma (Homo sapiens) (UniProt P51449); assay: qHTS assay for small molecule antagonists of the retinoid-related orphan receptor gamma (ROR-gamma) signaling pathway (AID 651802); note: series mostly up to about 92 µM; % is set by controls: 0 for no effect and ±100 for the full control effect; nearly all actives have a fitted effect of over 60% in size
Nuclear receptor ROR-gamma (Homo sapiens), sequence (P51449 whole entry, looked up): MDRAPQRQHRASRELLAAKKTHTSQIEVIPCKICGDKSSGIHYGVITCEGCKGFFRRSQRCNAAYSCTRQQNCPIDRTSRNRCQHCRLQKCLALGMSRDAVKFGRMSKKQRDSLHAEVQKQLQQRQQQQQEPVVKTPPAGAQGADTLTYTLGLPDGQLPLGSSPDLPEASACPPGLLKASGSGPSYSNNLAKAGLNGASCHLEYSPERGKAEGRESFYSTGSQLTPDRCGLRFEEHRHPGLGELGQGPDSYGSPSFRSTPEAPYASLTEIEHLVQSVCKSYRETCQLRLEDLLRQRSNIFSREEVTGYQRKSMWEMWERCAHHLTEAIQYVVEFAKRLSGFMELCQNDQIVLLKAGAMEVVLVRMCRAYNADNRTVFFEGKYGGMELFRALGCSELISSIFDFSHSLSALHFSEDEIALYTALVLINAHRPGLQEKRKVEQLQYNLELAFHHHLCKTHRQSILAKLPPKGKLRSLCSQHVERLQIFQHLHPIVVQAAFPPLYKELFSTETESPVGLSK
In short: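 CHO cells carrying TET-inducible ROR-gamma and an ROR response element–luciferase reporter were exposed to compound, then induced with doxycycline. After 16hr at 37C, luminescence was read; lower signal indicates antagonism.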

[8] = qHTS assay for small molecule agonists of the antioxidant response element (ARE) signaling pathway measured by Nrf2-dependant transcriptional activity (AID 720636; active = well fitted curve in the direction sought with a large enough effect in the repeat runs; an effect the other way counts as inactive or inconclusive; note: % of control where 0% means no effect)
In short: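 ARE-luc HepG2 cells carrying an Nrf2-responsive luciferase reporter were plated in medium with 1% dialyzed FBS, left 6 hr at 37 C to attach, then exposed to compound for 16 hr. Luciferase luminescence was read after ONE-Glo addition.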

[9] = qHTS assay for small molecule antagonists of the retinoid-related orphan receptor gamma (ROR-gamma) signaling pathway - cell viability counter screen (AID 720652; active = well fitted curve in the direction sought with a large enough effect in the repeat runs; an effect the other way counts as inactive or inconclusive;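 note: series mostly up to about 92 µM; compound exposure lasted 16 hr before ATP read; % is set by controls: 0 for no effect and ±100 for the full control effect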)
In short: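 Counter screen in CHO cells carrying TET-inducible ROR-gamma and an ROR response element-luciferase reporter; cells plated 5 hr, compound pinned, doxycycline added, then 16 hr at 37 C. Viability read as intracellular ATP by CellTiter-Glo luminescence.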

[10] = qHTS assay for small molecule agonists of the antioxidant response element (ARE) signaling pathway measured by Nrf2-dependant transcriptional activity - cell viability counter screen (AID 720653; active = well fitted curve in the direction sought with a large enough effect in the repeat runs; an effect the other way counts as inactive or inconclusive; note: % is set by controls: 0 for no effect and ±100 for the full control effect); conditions: ARE-bla HepG2 viability, CellTiter-Glo ATP luminescence, 16 h; active compounds read low
In short: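 Cytotoxicity counter screen: intracellular ATP quantified by CellTiter-Glo luminescence in the same ARE-bla HepG2 plates, after 16 h compound exposure and a 2 h beta-lactamase substrate step.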

[11] = qHTS assay for cell viability of HEK293 cells (AID 743288); conditions: ATP luminescence (CellTiter-Glo), 18 h, active compounds read low; note: % is set by controls: 0 for no effect and ±100 for the full control effect; nearly all actives have a fitted effect of over 50% in size
In short: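 HEK293 parental, 2,000 cells/well; ≥5 h pre-incubation 37 C; pintool compound addition; 18 h, 37 C; CellTiter-Glo 30 min RT; luminescence read.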

[12] = qHTS assay for cell viability of the p53RE-bla HCT-116 cell line (AID 743292); note: % is set by controls: 0 for no effect and ±100 for the full control effect; nearly all actives have a fitted effect of over 55% in size
In short: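 CellSensor p53RE-bla HCT-116 cells, 4,000/well, preincubated 5 h at 37 C, then exposed to compounds in DMSO for 16 h at 37 C. Viability read as CellTiter-Glo luminescence (intracellular ATP) after 30 min at room temperature.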

[13] = target: Nuclear receptor subfamily 1 group I member 2 (Rattus norvegicus) (UniProt Q9R1A7); assay: qHTS assay for small molecule activators of the rat pregnane X receptor (rPXR) signaling pathway (AID 651751; call rule not given here; note: 0% is about no effect); conditions: rPXR reporter cells, luciferase (One-Glo), 24 h
Nuclear receptor subfamily 1 group I member 2 (Rattus norvegicus), sequence (Q9R1A7 whole entry, looked up): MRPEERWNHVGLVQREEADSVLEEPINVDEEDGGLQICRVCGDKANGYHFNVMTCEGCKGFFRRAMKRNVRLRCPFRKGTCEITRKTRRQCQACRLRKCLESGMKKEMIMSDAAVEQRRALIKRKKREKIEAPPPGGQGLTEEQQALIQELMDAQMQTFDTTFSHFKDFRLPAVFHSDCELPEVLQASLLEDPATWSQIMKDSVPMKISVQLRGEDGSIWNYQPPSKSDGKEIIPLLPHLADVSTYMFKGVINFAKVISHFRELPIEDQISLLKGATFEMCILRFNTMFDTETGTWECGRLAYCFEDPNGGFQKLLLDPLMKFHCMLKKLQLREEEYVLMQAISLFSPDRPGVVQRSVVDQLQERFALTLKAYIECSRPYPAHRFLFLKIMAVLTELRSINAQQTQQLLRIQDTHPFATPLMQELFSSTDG

[14] = qHTS assay for small molecule activators of the human pregnane X receptor (PXR) signaling pathway (AID 720659; call rule not given here; note: 0% is about no effect)

Nc1cccc([N+](=O)[O-])c1
inactive: Potency [1] | Potency [2] | Potency [3] | Potency [4] | activation [5] 0.683% | max response [6] -2.36% | Potency [7] | outcome [8] | Potency [9] | max response [10] 11.8% | max response [11] -2.77% | Potency [12] | max response [13] -4.93% | outcome [14]

C=C(C)C(=O)OCC(C)O (configuration not stated)
inactive: Potency [1] | Potency [2] | Potency [3] | Potency [4] | activation [5] 0.365% | max response [6] -1.16% | Potency [7] | outcome [8] | Potency [9] | max response [10] 7.34% | max response [11] -4.55% | Potency [12] | max response [13] -4.2% | outcome [14]

Cc1ccccc1C#N
inactive: Potency [1] | Potency [2] | Potency [3] | Potency [4] | activation [5] 3.69% | max response [6] -1.24% | Potency [7] | outcome [8] | Potency [9] | max response [10] -8.58% | max response [11] -0.799% | Potency [12] | max response [13] -0.838% | outcome [14]

NC(=O)CCCCC(N)=O
inactive: Potency [1] | Potency [2] | Potency [3] | Potency [4] | activation [5] -0.919% | max response [6] -1.94% | Potency [7] | outcome [8] | Potency [9] | max response [10] -6.44% | max response [11] 10.2% | Potency [12] | max response [13] 1.18% | outcome [14]

O=[N+]([O-])c1cccc(C(F)(F)F)c1
inactive: Potency [1] | Potency [2] | Potency [3] | Potency [4] | activation [5] 0.319% | max response [6] 2.74% | Potency [7] | outcome [8] | max response [10] 14.6% | max response [11] 0.368% | Potency [12] | max response [13] -1.97% | outcome [14]

CC(C)C=O
inactive: Potency [1] | Potency [2] | Potency [3] | Potency [4] | activation [5] 0.299% | max response [6] -0.412% | Potency [7] | outcome [8] | Potency [9] | max response [10] -2.28% | max response [11] -10.3% | Potency [12] | max response [13] 1.58% | outcome [14]

CCCCC(CC)CO (configuration not stated)
inactive: Potency [1] | Potency [2] | Potency [3] | Potency [4] | activation [5] -0.248% | max response [6] -2.86% | Potency [7] | outcome [8] | Potency [9] | max response [10] 7.9% | max response [11] -2.63% | Potency [12] | max response [13] -2.06% | outcome [14]

O=C(O)c1ccccc1Cl
inactive: Potency [1] | Potency [2] | Potency [3] | Potency [4] | activation [5] -2.05% | max response [6] -0.83% | Potency [7] | outcome [8] | Potency [9] | max response [10] -0.91% | max response [11] -4.79% | Potency [12] | max response [13] 1.04% | outcome [14]

O=C1OC(=O)c2c(Br)c(Br)c(Br)c(Br)c21
inactive: Potency [1] | Potency [2] | Potency [3] | Potency [4] | activation [5] -1.58% and 0.554% | max response [6] 0.713% and 0.326% | outcome [8] | Potency [9] | max response [10] -8.33% and -1.37% | max response [11] 2.2% and -6.24% | Potency [12] | max response [13] -2.83% and 0.309% | outcome [14]

Oc1c(Cl)ccc(Cl)c1Cl
inactive: Potency [1] | Potency [2] | Potency [3] | Potency [4] | activation [5] -0.586% | max response [6] 6.63% | outcome [8] | Potency [9] | max response [10] 0.617% | max response [11] 4.44% | Potency [12] | max response [13] 0.125% | outcome [14]

CC1(N)CCC(C(C)(C)N)CC1 (configuration not stated)
inactive: Potency [1] | Potency [2] | Potency [3] | Potency [4] | activation [5] -0.642% | max response [6] 0.74% | Potency [7] | outcome [8] | Potency [9] | max response [10] 1.22% | max response [11] 3.33% | Potency [12] | max response [13] 1.15% | outcome [14]

c1ccc(Oc2ccccc2)cc1
inactive: Potency [1] | Potency [2] | Potency [3] | Potency [4] | activation [5] -0.267% and -0.51% | max response [6] -7.64% and 0.0496% | Potency [7] | outcome [8] | Potency [9] | max response [10] 5.45% and -9.72% | max response [11] -1.32% and 1.9% | Potency [12] | max response [13] -0.536% and 5.2% | outcome [14]

CC(C)=CCl
inactive: Potency [1] | Potency [2] | Potency [3] | Potency [4] | activation [5] 2.36% | max response [6] 0.634% | Potency [7] | outcome [8] | Potency [9] | max response [10] 14.9% | max response [11] -6.69% | Potency [12] | max response [13] 3.22% | outcome [14]

Cc1ccc(C)cc1
inactive: Potency [1] | Potency [2] | Potency [3] | Potency [4] | activation [5] 0.01% | max response [6] -4.74% | Potency [7] | outcome [8] | Potency [9] | max response [10] -7.71% | max response [11] -11.4% | Potency [12] | max response [13] 0.288% | outcome [14]

CCOCC(=O)O
inactive: Potency [1] | Potency [2] | Potency [3] | Potency [4] | activation [5] -0.35% | max response [6] -1.55% | Potency [7] | outcome [8] | Potency [9] | max response [10] 1.2% | max response [11] -0.256% | Potency [12] | max response [13] 1.81% | outcome [14]
